Consider nine molecules from PubChem BioAssay (NCI).

Experiment [1] can be described thus: NCI Yeast Anticancer Drug Screen. Data for the rad50 strain (AID 155).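 Also: 0% = growth of vehicle-only cultures of the same strain.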 The note with it: S. cerevisiae rad50 strain growth inhibition, stronger effect = higher value. Summed up: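 A DNA repair-deficient yeast mutant serves as the test organism; compound-induced growth inhibition is calculated against vehicle-treated cells.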
Experiment [2] can be described thus: NCI Yeast Anticancer Drug Screen. Data for the mec2-1 strain (AID 157). Particulars: S. cerevisiae mec2-1 strain, stronger effect = higher value. Summed up:
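Yeast mec2-1 mutant treated with compound. Readout: growth inhibition vs vehicle controls.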

A short description of experiment [3]: NCI Yeast Anticancer Drug Screen. Data for the sgs1 mgt1 strain (AID 161).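 Also: 0% = growth of cultures given vehicle only.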 Particulars: S. cerevisiae sgs1 mgt1 strain, stronger effect = higher value. Summed up:
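Inhibition of yeast growth, normalised to vehicle-treated controls, is reported for a strain bearing genetic alterations in DNA damage repair.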

A short description of experiment [4]: NCI Yeast Anticancer Drug Screen. Data for the cln2 rad14 strain (AID 165).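 Also: 0% = growth equal to vehicle treated cultures.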 Particulars: S. cerevisiae cln2 rad14 strain, stronger effect = higher value. Summed up:
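cln2 rad14 yeast strain; compound exposure; growth inhibition read vs vehicle controls.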

The nature of experiment [5]: NCI Yeast Anticancer Drug Screen. Data for the bub3 strain (AID 167). The note with it: S. cerevisiae bub3 mutant strain, stronger effect = higher value. Summed up: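 Inhibition values come from growth of compound-treated mutant yeast normalised to vehicle-treated controls.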
Experiment [6] can be described thus: NCI Yeast Anticancer Drug Screen. Data for the mlh1 rad18 strain (AID 175). Particulars: S. cerevisiae mlh1 rad18 strain growth inhibition, stronger effect = higher value. Summed up:
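Yeast w/ defined DNA-repair lesions; compound exposure; growth vs vehicle controls → % inhibition.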

[7] abbreviates: at 5.0 µM (retest, dose inferred, filed as 0.5).
Setting [8] is: at 50.0 µM (retest, dose inferred, filed as 5.0).

Structures are written as SMILES. Compounds without any hit were thinned out: in the full panel of roughly 79,000, 15% have a hit. A number with no mark means an inactive call. The source made the active and inactive calls. Rule as the data show it: active = growth inhibition above about 70%; inactive = the rest.

Turning to `NNc1ncc2c(n1)-c1ccccc1OC2`, the growth inhibition in experiment [1] (setting [7]) was 23%; in experiment [1] (setting [8]) it was 49%; in experiment [1] (at 50.0 µM), 47.3%; in experiment [2] (setting [7]), 6%; in experiment [2] (setting [8]), 38%; in experiment [2] (at 50.0 µM) it was 18.8%. The growth inhibition in experiment [3] (setting [7]) was 14%; in experiment [3] (setting [8]) it was 28%; in experiment [3] (at 50.0 µM) it was 24.1%; in experiment [4] (setting [7]) it was 21%; in experiment [4] (setting [8]), 33%; in experiment [4] (at 50.0 µM) it was 4.1%. The growth inhibition was 12% in experiment [5] (setting [7]); 40% in experiment [5] (setting [8]); -1.1% in experiment [5] (at 50.0 µM); 13% in experiment [6] (setting [7]); 53% in experiment [6] (setting [8]); 89.8% (active) in experiment [6] (at 50.0 µM).

For the molecule `O=C(O)c1cc2oc(-c3ccccc3)cc2[nH]1`, the growth inhibition was -11% in experiment [1] (setting [7]); 71% (active) in experiment [1] (setting [8]); 72.5% (active) in experiment [1] (at 50.0 µM); -8% in experiment [2] (setting [7]); 71% (active) in experiment [2] (setting [8]); 88.7% (active) in experiment [2] (at 50.0 µM). Also, the growth inhibition in experiment [3] (setting [7]) is 7%; in experiment [3] (setting [8]), 74% (active); in experiment [3] (at 50.0 µM), 47.9%; in experiment [4] (setting [7]), -32%; in experiment [4] (setting [8]), 34%; in experiment [4] (at 50.0 µM), 69.8%. The growth inhibition in experiment [5] (setting [7]) was -14%; in experiment [5] (setting [8]) it was 51%; in experiment [5] (at 50.0 µM), 83.8% (active); in experiment [6] (setting [7]), -9%; in experiment [6] (setting [8]) it was 80% (active); in experiment [6] (at 50.0 µM), 87.3% (active).

Consider `CCC(=O)Nc1ccc(NC(C)=O)cc1`, for which the growth inhibition in experiment [1] (setting [7]) was -6%; in experiment [1] (setting [8]), -9%; in experiment [1] (at 50.0 µM), -17.6%; in experiment [2] (setting [7]), -9%; in experiment [2] (setting [8]), 1%; in experiment [2] (at 50.0 µM), -6.9%. The growth inhibition was -5% in experiment [3] (setting [7]); 6% in experiment [3] (setting [8]); -8.65% in experiment [3] (at 50.0 µM); 6% in experiment [4] (setting [7]); -16% in experiment [4] (setting [8]); -11.6% in experiment [4] (at 50.0 µM). The growth inhibition in experiment [5] (setting [7]) was -10%; in experiment [5] (setting [8]) it was -3%; in experiment [5] (at 50.0 µM), 23.2%; in experiment [6] (setting [7]), -8%; in experiment [6] (setting [8]) it was -28%; in experiment [6] (at 50.0 µM) it was -8.9%.

For `Cc1cccc(NC(=S)N/N=C(/c2ccccc2)c2ccccn2)c1`, the growth inhibition in experiment [1] (setting [7]) is -3%; in experiment [1] (setting [8]) it was 94% (active); in experiment [1] (at 50.0 µM), 56%; in experiment [2] (setting [7]), -1%; in experiment [2] (setting [8]), 94% (active); in experiment [2] (at 50.0 µM) it was 66.5%. In addition, the growth inhibition in experiment [3] (setting [7]) is -35%; in experiment [3] (setting [8]), 93% (active); in experiment [3] (at 50.0 µM), 73.2% (active); in experiment [4] (setting [7]), -15%; in experiment [4] (setting [8]), 92% (active); in experiment [4] (at 50.0 µM) it was 74.7% (active). The growth inhibition in experiment [5] (setting [7]) was -38%; in experiment [5] (setting [8]), 93% (active); in experiment [5] (at 50.0 µM), 77.4% (active); in experiment [6] (setting [7]) it was -8%; in experiment [6] (setting [8]), 93% (active); in experiment [6] (at 50.0 µM), 76.8% (active).

As for `N=C1C(=O)c2ccccc2-c2ccccc21`, the growth inhibition in experiment [1] (setting [7]) is -93%; in experiment [1] (setting [8]), 97% (active); in experiment [1] (at 50.0 µM) it was 96.3% (active); in experiment [2] (setting [7]), -25%; in experiment [2] (setting [8]), 99% (active); in experiment [2] (at 50.0 µM), 96.3% (active). Moreover, the growth inhibition in experiment [3] (setting [7]) was -35%; in experiment [3] (setting [8]), 98% (active); in experiment [3] (at 50.0 µM) it was 97.3% (active); in experiment [4] (setting [7]), -75%; in experiment [4] (setting [8]), 98% (active); in experiment [4] (at 50.0 µM), 91.3% (active). For the same molecule, the growth inhibition in experiment [5] (setting [7]) is -20%; in experiment [5] (setting [8]) it was 97% (active); in experiment [5] (at 50.0 µM), 97% (active); in experiment [6] (setting [7]), -86%; in experiment [6] (setting [8]) it was 97% (active); in experiment [6] (at 50.0 µM) it was 95.7% (active).

With `COC(=O)C1(OC(=O)CCC(=O)O)C(=O)NC2=C1C(=O)c1ccccc1C2=O` (configuration not stated), the growth inhibition in experiment [1] (setting [7]) is 1%; in experiment [1] (setting [8]), 9%; in experiment [1] (at 50.0 µM) it was 75.8% (active); in experiment [2] (setting [7]), 2%; in experiment [2] (setting [8]) it was -58%; in experiment [2] (at 50.0 µM) it was 12%. In addition, the growth inhibition in experiment [3] (setting [7]) was 2%; in experiment [3] (setting [8]) it was 13%; in experiment [3] (at 50.0 µM), 47.8%; in experiment [4] (setting [7]) it was 2%; in experiment [4] (setting [8]), 6%; in experiment [4] (at 50.0 µM), 38.5%. Besides, the growth inhibition in experiment [5] (setting [7]) was -42%; in experiment [5] (setting [8]), 16%; in experiment [5] (at 50.0 µM), 32.9%; in experiment [6] (setting [7]), 1%; in experiment [6] (setting [8]), 17%; in experiment [6] (at 50.0 µM) it was 47.2%.

Regarding `CCc1scc(C)[n+]1CC(=O)c1cccc([N+](=O)[O-])c1`, the growth inhibition was -1% in experiment [1] (setting [7]); 15% in experiment [1] (setting [8]); -6.25% in experiment [1] (at 50.0 µM); -10% in experiment [2] (setting [7]); 3% in experiment [2] (setting [8]); -2.9% in experiment [2] (at 50.0 µM). The growth inhibition in experiment [3] (setting [7]) was 11%; in experiment [3] (setting [8]), 2%; in experiment [3] (at 50.0 µM), -4.4%; in experiment [4] (setting [7]) it was 12%; in experiment [4] (setting [8]), 18%; in experiment [4] (at 50.0 µM), 17.6%. Also, the growth inhibition is 12% in experiment [5] (setting [7]); 25% in experiment [5] (setting [8]); 8.95% in experiment [5] (at 50.0 µM); 19% in experiment [6] (setting [7]); 22% in experiment [6] (setting [8]); -1.95% in experiment [6] (at 50.0 µM).

Take `COc1cccc(/C=C/C(C)=O)c1OC`: the growth inhibition in experiment [1] (setting [7]) is 2%; in experiment [1] (setting [8]) it was 35%; in experiment [1] (at 50.0 µM), 76% (active); in experiment [2] (setting [7]) it was 4%; in experiment [2] (setting [8]), 8%; in experiment [2] (at 50.0 µM), 13.9%. The growth inhibition in experiment [3] (setting [7]) was -1%; in experiment [3] (setting [8]) it was 3%; in experiment [3] (at 50.0 µM), 24.5%; in experiment [4] (setting [7]), -4%; in experiment [4] (setting [8]), 4%; in experiment [4] (at 50.0 µM), 21.9%. Besides, the growth inhibition in experiment [5] (setting [7]) was -2%; in experiment [5] (setting [8]) it was -1%; in experiment [5] (at 50.0 µM), 5.2%; in experiment [6] (setting [7]) it was -4%; in experiment [6] (setting [8]), 7%; in experiment [6] (at 50.0 µM), 37.5%.

In the case of `CC1CCN(C(=S)NNC(C)c2cc3ccccc3cn2)CC1` (configuration not stated), the growth inhibition in experiment [1] (setting [7]) was 45%; in experiment [1] (setting [8]) it was 97% (active); in experiment [1] (at 50.0 µM), 82.5% (active); in experiment [2] (setting [7]), 60%; in experiment [2] (setting [8]), 98% (active); in experiment [2] (at 50.0 µM), 75.7% (active). For the same molecule, the growth inhibition is 80% (active) in experiment [3] (setting [7]); 97% (active) in experiment [3] (setting [8]); 88.6% (active) in experiment [3] (at 50.0 µM); 82% (active) in experiment [4] (setting [7]); 97% (active) in experiment [4] (setting [8]); 84.9% (active) in experiment [4] (at 50.0 µM). In addition, the growth inhibition is 71% (active) in experiment [5] (setting [7]); 97% (active) in experiment [5] (setting [8]); 85.8% (active) in experiment [5] (at 50.0 µM); 50% in experiment [6] (setting [7]); 96% (active) in experiment [6] (setting [8]); 86.8% (active) in experiment [6] (at 50.0 µM).
